Shown are actives, neighbours in structure and some others; about 6.6% of the full set was active somewhere.
KB-3-1 cytotox: qHTS assay for MDR1-selective chemotherapeutics: Primary screen using the parental adenocarcinoma cell KB-3-1; Potency, µM (titrated, usually from 46.1 µM), usual class: cytotoxic; 400,000 tested, 1.4% active; KB-3-1 viability, CellTiter-Glo ATP luminescence, 72 h; note: nearly all actives have a fitted effect of over 60% in size
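Multi-concentration cytotoxicity screen in KB-3-1 cells grown in DMEM lacking phenol red with 10% FBS. After 72 h at 37 °C with compound, ATP-dependent luminescence was recorded.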
HT1080NT lethal: qHTS for induction of synthetic lethality in tumor cells producing 2HG: qHTS for the HT-1080-NT fibrosarcoma cell line. 360,000 tested, 1.6% active. Potency, µM (top dose mostly 46.1 µM), most hits filed as cytotoxic. HT-1080-NT fibrosarcoma viability, CellTiter-Glo ATP luminescence, 48 h;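 note: NT is the 2HG producing partner of a matched IDH1 knockdown line; nearly all actives have a fitted effect of over 55% in size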
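Viability of the 2HG-overproducing fibrosarcoma line after 48 hours of compound exposure at 37 degrees C was determined by luminescence with CellTiter-Glo, and concentration-effect curves were then fitted and categorized.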
TGFb SMAD3 inh: qHTS for Inhibitors of TGF-b; HepG2 CAGA-GFP TGF-b/SMAD3 reporter, GFP fluorescence, 18 h; TGF-beta stimulated, 500 pg/mL final; Potency, µM (doses to about 46.1 µM), hits mostly inhibitors; 410,000 tested, 1.2% active; AID 588855, 2011; note: nearly all actives have a fitted effect of over 65% in size
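HEPG2 CAGA-GFP, 1000 cells/well; 2 h settle, 37 C; cpd via pin tool; TGF-b 500 pg/mL final; 18 h, 37 C; GFP imaging ex488/em500-530; %Activity normalised to -TGF-b and +DMSO controls; CRC fit, curve class.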
HepG2 tox: qHTS for Inhibitors of TGF-b: Cytotox Counterscreen | HepG2 CAGA-GFP viability, ATP luminescence, 18 h | Potency, µM (titrated, usually from 46.1 µM), usual class: cytotoxic | 410,000 tested, 0.76% active | AID 588856, 2011
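HepG2 CAGA-GFP cells (1000/well, DMEM with 1% FBS) received compound, then TGF-beta at 500 pg/mL final, and were incubated 18 hours at 37 degrees C. Viability was read by CellTiter-Glo luminescence. Media-only wells were set as complete cell-killing and DMSO as no toxicity.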
KB-V1 cytotox: qHTS assay for MDR1-selective chemotherapeutics: Primary screen using the drug-selected MDR subline cells KB-V1; KB-V1 MDR cells viability, CellTiter-Glo, 72 h; Potency, µM (top dose mostly 46.1 µM), actives largely listed as cytotoxic; 400,000 tested, 3.4% active; note: nearly all actives have a fitted effect of over 60% in size
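Cytotoxicity toward P-gp-expressing KB-V1 cells was determined as loss of CellTiter-Glo luminescence after 72 h at 37 degrees C. Compounds were tested in quantitative HTS format across a concentration range, with curves fitted to normalized data.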
HT1080 IDH1KD tx: qHTS for induction of synthetic lethality in tumor cells producing 2HG: qHTS for the HT-1080-IDH1KD cell line; 360,000 tested, 2% active; HT-1080 IDH1 knockdown viability, ATP luminescence, 48 h; Potency, µM (series often up to 46.1 µM), usual class: cytotoxic; AID 686971, 2013
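Using the IDH1-knockdown HT-1080 line run in the same batch and compound series as the NT line, viability after 48 h at 37 °C was determined by CellTiter-Glo luminescence and expressed as % activity.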
Hits are given with their value; i = inactive; ? = inconclusive; nt = no result given; ! = not confirmed by another sample. Calls come from the whole dose curve; as a rule, active = well fitted curve in the direction sought with a large enough effect; inconclusive = small, poorly fitted or top-dose-only effect, or another doubt; inactive = no such curve, though single readings can be large; an effect the other way counts as inactive or inconclusive.

SMILES | KB-3-1 cytotox | HT1080NT lethal | TGFb SMAD3 inh | HepG2 tox | KB-V1 cytotox | HT1080 IDH1KD tx
Cc1ccccc1N1CC(c2nc3ccccc3n2CCC2CCCCC2)CC1=O (stereo not given) | i | nt | ? | i | i | nt
Cc1ccccc1CCNC(=O)c1ccc2c(c1)nc1n2CCCCC1 | i | nt | i | i | i | nt
CN(C)CCN(C)Cc1ccccc1Sc1cccc2ccccc12 | ? | ? | ? | i | 23.1µM | ?
Cc1ccc(NC(=O)CN2C(=O)c3cccnc3Sc3ccccc32)cc1C | nt | nt | i | i | nt | nt
CCOC(=O)C1C(=O)C=C(c2ccc(C)cc2)CC1c1ccc([N+](=O)[O-])cc1 (stereo not given) | i | i | i | i | 7.3µM | i
Cc1cccc(OCCn2c(=S)[nH]c3ccccc32)c1 | i | i | i | i | i | ?
Cc1nn2c3c(cnc2c1-c1ccc(Cl)cc1)C(=O)CC(c1ccc(C(C)C)cc1)C3 (stereo not given) | i | nt | i | i | i | nt
CSc1nnc(-c2sccc2OCc2ccc(C)cc2)n1C | ? | i | i | i | 18µM | ?
Cc1ccc(NC(=O)Cn2cc(C=O)c3ccccc32)cc1 | i | i | 7.94µM | i | i | i
O=C(CSc1ccc(Cl)cc1)N1CCN(c2ccc([N+](=O)[O-])cc2Cl)CC1 | ? | i | i | i | 16µM | i
Cc1ccc(NC(=O)N(Cc2nc3ccccc3c(=O)[nH]2)Cc2cccs2)cc1 | i | i | i | i | i | i
COc1ccccc1C(=O)Nc1c[nH]c(=O)[nH]c1=O | i | i | i | i | i | i
COc1ccc(-c2nn3c(-c4cc(-c5ccccc5)n[nH]4)nnc3s2)cc1 | ? | nt | i | i | ? | nt
c1ccc(Nc2scc(-c3ccccc3)[n+]2Cc2ccco2)cc1 | ? | ? | ? | i | ? | i
COc1ccccc1-c1nn2c(C(F)(F)F)nnc2s1 | ? | i | i | i | 7.3µM | i
Cc1cnc(NC(=O)c2nn(C)cc2[N+](=O)[O-])s1 | ? | ? | ? | i | ? | ?
COCCn1c(=O)[nH]c2cc(C(=O)N3CCN(c4ccc(Cl)cc4)CC3)ccc2c1=O | 15µM! | i | i | i | ? | i
O=C(/C=C/c1ccccc1)Nc1nc(-c2cccs2)ns1 | nt | nt | i | i | nt | nt
COc1ccc2nc(C)cc(SCC(=O)N/N=C/c3cccc4ccccc34)c2c1 | ? | 11µM | i | i | 5.8µM | 6.3µM
O=c1c2ccc(F)cc2sn1-c1ccccc1 | ? | i | 11.2µM | i | ? | ?
CN(C)c1ccc(CNS(=O)(=O)c2ccc3[nH]c4c(c3c2)CCCCC4)cc1 | ? | nt | ? | i | 16µM | nt
CC(O)(c1ccc(F)c(F)c1)c1nc(-c2cnc3ccccc3c2)cs1 (stereo not given) | i | ? | 15.8µM | i | i | ?
COc1cc(C(=O)NCc2nc3cccnc3n2Cc2ccc(C)cc2)cc(OC)c1OC | nt | nt | i | i | nt | nt
O=C(CSc1nc(=O)n(Cc2ccco2)c2c1CCC2)Nc1cccc(F)c1 | i | nt | 7.9µM | i | i | nt
CCc1cccc(-n2nnc(-c3nc(-c4ccc5c(c4)OCO5)no3)c2C)c1 | nt | nt | nt | i | nt | nt
COc1ccc(NC(=O)COC(=O)C(NC(=O)c2ccc(C)cc2)C(C)C)cn1 (stereo not given) | i | i | i | i | 14.6µM | i

Screens deposited in PubChem by National Center for Advancing Translational Sciences (NCATS).
